Laboratory results: ChEMBL document CHEMBL1961873, “Compounds: GSK PKIS; Assays: Nanosyn kinase panel” (2012)

What was measured:
[1] = molecular target: T1, 3-phosphoinositide-dependent protein kinase 1 (Homo sapiens) (UniProt O15530); settings: at 0.1 µM;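 further: values are mean inhibition of PDK1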
T1 sequence (whole entry): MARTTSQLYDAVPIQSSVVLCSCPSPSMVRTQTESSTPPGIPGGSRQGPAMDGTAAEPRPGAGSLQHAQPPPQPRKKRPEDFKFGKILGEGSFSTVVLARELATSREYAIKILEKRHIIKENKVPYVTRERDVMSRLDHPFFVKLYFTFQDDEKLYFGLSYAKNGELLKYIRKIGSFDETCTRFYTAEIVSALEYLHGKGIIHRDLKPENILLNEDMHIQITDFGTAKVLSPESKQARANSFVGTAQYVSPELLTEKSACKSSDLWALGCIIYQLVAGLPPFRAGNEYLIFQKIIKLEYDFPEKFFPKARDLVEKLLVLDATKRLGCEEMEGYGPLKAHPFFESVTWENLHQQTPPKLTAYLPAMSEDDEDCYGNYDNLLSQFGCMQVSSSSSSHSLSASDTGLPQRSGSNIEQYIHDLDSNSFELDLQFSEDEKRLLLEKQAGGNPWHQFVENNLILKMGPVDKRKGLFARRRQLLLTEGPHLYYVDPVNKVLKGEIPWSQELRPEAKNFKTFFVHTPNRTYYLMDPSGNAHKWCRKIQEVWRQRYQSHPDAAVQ

[2] = molecular target: cAMP-dependent protein kinase catalytic subunit alpha (Homo sapiens) (UniProt P17612); settings: at 0.1 µM
[3] = molecular target: cAMP-dependent protein kinase catalytic subunit alpha (Homo sapiens) (UniProt P17612); settings: at 1 µM
[4] = molecular target: Protein kinase C alpha type (Homo sapiens) (UniProt P17252); settings: at 0.1 µM
[5] = molecular target: Protein kinase C alpha type (Homo sapiens) (UniProt P17252); settings: at 1 µM
[6] = molecular target: Protein kinase C beta type (Homo sapiens) (UniProt P05771); settings: at 0.1 µM
[7] = molecular target: Protein kinase C beta type (Homo sapiens) (UniProt P05771); settings: at 1 µM
[8] = molecular target: Protein kinase C eta type (Homo sapiens) (UniProt P24723); settings: at 0.1 µM
[9] = molecular target: Protein kinase C eta type (Homo sapiens) (UniProt P24723); settings: at 1 µM
[10] = molecular target: Protein kinase C gamma type (Homo sapiens) (UniProt P05129); settings: at 0.1 µM;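 further: values are mean percent inhibition of PKC gamma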

Chain of Protein kinase C beta type (Homo sapiens) (P05771 2-671 limits assumed): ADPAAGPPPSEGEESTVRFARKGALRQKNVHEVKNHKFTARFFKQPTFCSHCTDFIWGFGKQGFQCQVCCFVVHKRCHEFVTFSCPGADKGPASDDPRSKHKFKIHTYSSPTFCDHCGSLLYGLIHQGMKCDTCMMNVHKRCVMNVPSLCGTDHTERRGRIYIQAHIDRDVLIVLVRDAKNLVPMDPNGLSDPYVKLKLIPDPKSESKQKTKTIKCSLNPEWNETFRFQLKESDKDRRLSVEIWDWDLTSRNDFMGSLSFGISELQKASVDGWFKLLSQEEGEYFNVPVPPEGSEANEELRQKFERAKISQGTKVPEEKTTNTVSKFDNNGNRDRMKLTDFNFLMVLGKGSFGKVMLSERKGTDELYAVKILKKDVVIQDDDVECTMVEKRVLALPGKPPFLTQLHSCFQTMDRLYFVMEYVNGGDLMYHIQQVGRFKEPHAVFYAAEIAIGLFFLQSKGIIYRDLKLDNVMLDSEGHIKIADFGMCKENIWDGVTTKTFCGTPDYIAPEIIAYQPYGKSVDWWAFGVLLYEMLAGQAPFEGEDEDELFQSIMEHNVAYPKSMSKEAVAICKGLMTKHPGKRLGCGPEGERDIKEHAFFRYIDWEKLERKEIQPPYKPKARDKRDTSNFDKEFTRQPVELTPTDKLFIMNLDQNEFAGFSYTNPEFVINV
Chain of Protein kinase C eta type (Homo sapiens) (P24723 whole entry): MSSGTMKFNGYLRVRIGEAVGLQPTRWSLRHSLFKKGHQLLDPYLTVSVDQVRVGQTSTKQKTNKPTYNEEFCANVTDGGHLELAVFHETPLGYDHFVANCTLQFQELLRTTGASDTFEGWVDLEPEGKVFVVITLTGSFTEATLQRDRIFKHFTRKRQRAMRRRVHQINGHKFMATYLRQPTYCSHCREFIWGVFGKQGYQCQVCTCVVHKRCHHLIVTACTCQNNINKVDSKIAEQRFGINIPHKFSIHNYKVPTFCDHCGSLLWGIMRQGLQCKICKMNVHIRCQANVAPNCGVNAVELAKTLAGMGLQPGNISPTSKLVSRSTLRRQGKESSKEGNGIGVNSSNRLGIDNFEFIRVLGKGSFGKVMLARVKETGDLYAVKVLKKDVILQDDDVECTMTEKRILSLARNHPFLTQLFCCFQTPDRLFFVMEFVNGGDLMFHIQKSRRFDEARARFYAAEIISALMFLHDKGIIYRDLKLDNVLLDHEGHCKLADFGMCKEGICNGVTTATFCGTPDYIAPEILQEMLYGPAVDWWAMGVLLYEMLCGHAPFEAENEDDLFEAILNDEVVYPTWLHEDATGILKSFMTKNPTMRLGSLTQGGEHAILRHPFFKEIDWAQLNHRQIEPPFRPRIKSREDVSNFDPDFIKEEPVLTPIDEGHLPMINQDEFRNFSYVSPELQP

Structure (SMILES) | inhibition [1] | inhibition [2] | inhibition [3] | inhibition [4] | inhibition [5] | inhibition [6] | inhibition [7] | inhibition [8] | inhibition [9] | inhibition [10]
CC(C)COC(=O)c1ccc2c(c1)/C(=C/Nc1ccc(S(N)(=O)=O)cc1)C(=O)N2 | 19.6% | 6.49% | 11.8% | 1.15% | 7.21% | 3.19% | 5.57% | -1.68% | 1.97% | -1.87%
CCOc1ccc2c(-c3ccnc(Nc4cccc(C(F)(F)F)c4)n3)cnn2n1 | -2.03% | 1.32% | 1.22% | 0.95% | 0.74% | 0.58% | 0.67% | 0.98% | -0.29% | 4.45%
Cc1ccc2c(-c3ccnc(Nc4ccccc4)n3)c(-c3ccc(F)cc3)nn2n1 | 2.18% | 1.83% | 4.25% | 1.15% | 11.3% | 1.13% | 6.49% | 0.7% | 1.97% | 2.27%
NS(=O)(=O)c1ccc(N/N=C2\C(=O)Nc3ccc4ncccc4c32)cc1 | 20.8% | 1.4% | 3.13% | 0.41% | 3.78% | -0.44% | -0.03% | 2.36% | 3.07% | 0.51%
COc1cc2ncn(-c3cc(OCc4ccccc4C(F)(F)F)c(C(=O)N(C)C)s3)c2cc1OC | 1.17% | 0.88% | 0.93% | -0.03% | 0.21% | 0.35% | -0.32% | 1.66% | 0.73% | -1.33%
O=S(=O)(CCNCc1ccc(-c2ccc3ncnc(Nc4ccc(OCc5cccc(F)c5)c(Cl)c4)c3c2)o1)c1ccccc1 | 0.78% | 2.48% | 6.82% | 1.39% | 2.12% | 0.95% | 2.13% | 4.07% | 3.1% | 1.93%
COc1cc(Nc2nccc(Nc3ccc4c(C)n[nH]c4c3)n2)cc(OC)c1OC | 2.76% | 2.38% | 14% | 1.29% | 10.2% | 1.4% | 1.99% | 3.09% | -1.03% | 3.2%
Fc1ccc(-c2nn3ncccc3c2-c2ccnc(Nc3ccc4c(c3)OCCO4)n2)cc1 | 1.87% | 2.22% | 7.13% | 1.5% | 15.3% | 1.43% | 13.3% | 2.26% | 6.09% | -1.6%
COc1cccc(-c2c[nH]c3c(N/N=C/c4ccncc4)ncnc23)c1 | 6.08% | 1.57% | 3.93% | 0.02% | 4.24% | 2.33% | 4.29% | 2.72% | 1.53% | 2.27%
COc1cc(N2CCN(C(C)C)CC2)ccc1Nc1nc(Nc2ccc(F)cc2C(N)=O)c2cc[nH]c2n1 | -1.21% | 7.85% | 7.44% | 0.54% | 6.72% | 1.83% | 4.58% | 1.05% | 3.09% | 3.65%
O=C(O[C@H]1CN[C@H](C#Cc2cc3ncnc(Nc4ccc(Cc5ccccc5)cc4)c3s2)C1)N1CCOCC1 | -1.22% | 4.03% | 5.91% | 0.96% | 4.81% | 2.02% | 4.66% | 2.47% | 4.45% | 4.28%
CCc1nn2ncccc2c1-c1ccnc(NC2CC2)n1 | 1.73% | 0.78% | 1.73% | 0.35% | 1.73% | 1.02% | 2.65% | 0.47% | 0.53% | 0.95%
CNC(=O)c1cccc(C#Cc2cncnc2Nc2ccc(OCc3cccc(F)c3)c(Cl)c2)c1 | 1% | 1.13% | 0.28% | -0.17% | 0.64% | 0.07% | 1.77% | 1.23% | -0.12% | 0.99%
CCCN(CCS(C)(=O)=O)Cc1ccc(-c2ccc3ncnc(Nc4ccc(OCc5cccc(F)c5)c(Cl)c4)c3c2)o1 | 1.25% | 0.67% | 1.36% | 0.08% | 1.04% | 0.26% | 0.52% | 2.45% | 3.94% | 1.25%
Nc1ncc(-c2cccc(S(N)(=O)=O)c2)c2scc(-c3ccc(F)c(Cl)c3)c12 | 1.01% | 3.02% | 3.59% | -0.67% | 2.74% | -0.08% | 0.9% | 4.76% | 6.59% | -0.92%
Fc1cccc(COc2ccc(Nc3ncnc4sc(-c5ccco5)cc34)cc2Cl)c1 | -0.87% | 0.8% | 1.84% | 1.33% | 1.21% | 0.29% | -3.68% | 5.34% | 4.83% | 1.52%
COc1ccc(CNC(=O)c2ccc(-c3cc(-c4nnc(C)o4)ccc3C)cc2)cc1 | 1.94% | 3.14% | 3.15% | 0.19% | 0.76% | 6.66% | 9.43% | -0.12% | 4.73% | 3.1%

Structure (SMILES) | inhibition [1] | inhibition [2] | inhibition [3] | inhibition [4] | inhibition [5] | inhibition [6] | inhibition [7] | inhibition [8] | inhibition [9] | inhibition [10]
CCn1cc(-c2ccnc3[nH]ccc23)c(-c2cccc(NC(=O)Nc3ccc(OCc4ccccc4)cc3)c2)n1 | -1.57% | 4.08% | 5.34% | 1.25% | 2.76% | 0.5% | 1.43% | -2.7% | 1.78% | 0.3%
CC1=C(C(=O)Nc2cc(Cl)c3[nH]ncc3c2)C(c2ccc(C(F)(F)F)cc2)CC(=O)N1 (stereo not given) | 1.84% | 21.8% | 71% | 0.91% | 1.52% | 0.15% | 2.02% | 5.7% | 39.1% | 3.92%
CCn1c(-c2nonc2N)nc2c(C#CC(C)(C)O)nc(OC[C@H](N)c3ccccc3)cc21 | 0.94% | 81.3% | 82.5% | 3.82% | 32.3% | 32.7% | 67.3% | 97.9% | 97.1% | 8.83%
Cc1ccc(O)cc1Nc1ccnc2cc(-c3ccccn3)ccc12 | 3.22% | 1.65% | 0.73% | 0.94% | 1.06% | -0.22% | 0.21% | 4.81% | 3.71% | 5.48%
COc1ccc2c(-c3ccnc(Nc4cccc(OC(F)(F)F)c4)n3)cnn2n1 | 1.72% | 1.61% | 3.17% | 1.34% | 12.7% | 0.08% | 3.07% | 6.47% | 6.9% | 5.4%
FC(F)(F)c1cccc(-c2nn3ncccc3c2-c2ccnc(Nc3ccc4c(c3)OCCO4)n2)c1 | 0.71% | 1.01% | 2.39% | 0.53% | 1.32% | 0.07% | -2.34% | 2.1% | 1.3% | 0.03%
[O-][S+]1CCN(Cc2ccc(-c3ccc4ncnc(Nc5ccc(OCc6cccc(F)c6)c(Cl)c5)c4c3)o2)CC1 | 4.4% | 2.27% | 3.13% | 1.17% | 1.29% | -0.91% | 1.67% | 2.12% | 4.25% | 3.03%
CCn1c(-c2nonc2N)nc2ccccc21 | 2.81% | 3.16% | 18.5% | 0.44% | 5.52% | 12.7% | 46.5% | 20.8% | 67.6% | 3.92%
CCn1c(-c2nonc2N)nc2c(C#CC(C)(C)O)ncc(OC3CCNCC3)c21 | 2.52% | 62.4% | 89.9% | 3.68% | 30.4% | 41.8% | 73.2% | 89.7% | 99.9% | 35.1%
CCN1CCC(CC(=O)Nc2n[nH]c3nnc(-c4cccc(F)c4F)cc23)CC1 | 1.89% | 1.6% | 3.23% | 0.66% | 1.58% | 2.14% | 0.03% | 1.63% | 3.3% | 3.44%
COc1ccc(-c2cc(-c3c[nH]nc3-c3ccccn3)ccn2)cc1 | 2.34% | 2.05% | 3.35% | 0.46% | 2.09% | 1.41% | 3.92% | 4.04% | 5.03% | 1.23%
Clc1ccc(-c2nn3ncccc3c2-c2ccnc(Nc3ccccc3)n2)cc1 | 0.53% | 1.67% | 2.52% | 1.23% | -0.09% | 0.65% | 1.93% | -0.59% | -0.77% | -1.17%
c1ccc(-c2nc3n(c2-c2ccc4c(c2)OCO4)CCC3)nc1 | 0.98% | 1.49% | 5.08% | 0.9% | 1.8% | 3.53% | 5.04% | 1.35% | 1.85% | 0%
CCN(CC)S(=O)(=O)c1ccc(OC)c(Nc2ncc(-c3ccccc3)o2)c1 | 1.9% | 0.79% | 1.82% | 0.46% | 1.64% | 1.38% | 1.74% | 3.12% | 0.58% | 0.29%
Fc1ccc(-c2cc(-c3c[nH]nc3-c3ccccn3)ccn2)cc1 | 0.78% | 1.9% | 2.54% | 0.45% | 0.88% | 1.93% | 3.1% | 4.28% | 6.6% | -0.18%
c1ccc(COc2ccc(Nc3ncnc4ccc(-c5ccco5)cc34)cc2)cc1 | 0.07% | 1.25% | 1.55% | -0.04% | 0.05% | -0.86% | -0.3% | 0.37% | 0.45% | 0.73%
CC(=O)Nc1cccc(C#Cc2cncnc2Nc2ccc(OCc3cccc(F)c3)c(Cl)c2)c1 | 2.17% | 2.17% | 4.12% | 0.9% | 2.2% | 0.65% | 0.21% | 0.22% | -0.44% | 3.94%
